Measured values published in PubChem BioAssay AID1159580 (chemical genetic matrix, 2015).
“And” between values parts separate entries of the source, which are not always exact repeats. Equal values may be shown once. In all, about 5,500 compounds went through this assay and about 2,000 (36%) were called active. Another 18% or so got no clear call; they are omitted. Rule as the data show it: active = normalized growth mostly below about 0.91 (no sharp cut-off); inconclusive = no clear call, values can overlap the other calls; inactive = mostly above about 0.92. The list shows a part of the results.

Assay: chemical genetic growth profiling, strain panel (AID 1159580);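 also: tested at 20 µM; growth read once vehicle control cultures reached saturation at 30 °C; 1 = growth at the plate median or of vehicle wells; lower values mean less growth of the strain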
Conditions: S. cerevisiae deletion strains, growth OD

Measured: normalized growth

O=c1cc(-c2ccccc2)oc2c(O)c(O)ccc12
inactive: locus YAL021C, strain ccr4, stronger effect = lower value 0.913 | locus YAL026C, strain drs2, stronger effect = lower value 0.977 | locus YAL030W, strain snc1, stronger effect = lower value 0.99 | locus YBL061C, strain skt5, stronger effect = lower value 0.995 | locus YBR009C, strain hhf1, stronger effect = lower value 0.98 | locus YBR021W, strain FUR4, stronger effect = lower value 0.955 | locus YBR023C, strain chs3, stronger effect = lower value 0.997 | locus YBR171W, strain sec66, stronger effect = lower value 0.964 | locus YBR229C, strain ROT2, stronger effect = lower value 0.974 | locus YBR231C, strain swc5, stronger effect = lower value 0.98 | locus YBR279W, strain paf1, stronger effect = lower value 0.99 | locus YCL011C, strain gbp2, stronger effect = lower value 0.984 | locus YCL016C, strain dcc1, stronger effect = lower value 0.98 | locus YCL029C, strain bik1, stronger effect = lower value 0.956 | locus YCL061C, strain MRC1, stronger effect = lower value 0.981 | locus YCL069W, strain vba3, stronger effect = lower value 0.985 | locus YCR088W, strain abp1, stronger effect = lower value 0.991 | locus YDL005C, strain med2, stronger effect = lower value 0.991 | locus YDL035C, strain GPR1, stronger effect = lower value 0.863 | locus YDL040C, strain nat1, stronger effect = lower value 0.992 | locus YDL074C, strain BRE1, stronger effect = lower value 0.808 | locus YDL101C, strain DUN1, stronger effect = lower value 0.948 | locus YDL185W, strain tfp1, stronger effect = lower value 0.972 | locus YDR001C, strain nth1, stronger effect = lower value 0.995 | locus YDR069C, strain doa4, stronger effect = lower value 0.936 | locus YDR101C, strain arx1, stronger effect = lower value 0.973 | locus YDR150W, strain NUM1, stronger effect = lower value 0.984 | locus YDR159W, strain sac3, stronger effect = lower value 0.971 | locus YDR162C, strain NBP2, stronger effect = lower value 0.834 | locus YDR195W, strain ref2 1.03 | locus YDR297W, strain sur2, stronger effect = lower value 0.988 | locus YDR318W, strain mcm21, stronger effect = lower value 0.991 | locus YDR334W, strain swr1, stronger effect = lower value 0.942 | locus YDR335W, strain msn5, stronger effect = lower value 0.979 | locus YDR388W, stronger effect = lower value 0.989 | locus YDR392W, strain spt3, stronger effect = lower value 1 | locus YDR502C, strain sam2, stronger effect = lower value 0.96 | locus YEL003W, strain gim4, stronger effect = lower value 0.983 | locus YEL037C, strain rad23, stronger effect = lower value 0.986 | locus YEL061C, strain CIN8 (second series), stronger effect = lower value 0.99 | locus YEL061C, strain CIN8, stronger effect = lower value 0.978 | locus YER015W, strain faa2, stronger effect = lower value 0.99 | locus YER016W, strain bim1, stronger effect = lower value 0.983 | locus YER110C, stronger effect = lower value 0.962 | locus YER111C, strain swi4, stronger effect = lower value 0.983 | locus YER155C, strain BEM2 (second series), stronger effect = lower value 0.982 | locus YER155C, strain BEM2, stronger effect = lower value 1.02 | locus YER167W, strain BCK2, stronger effect = lower value 1 | locus YFR010W, strain ubp6, stronger effect = lower value 0.944 | locus YGL078C, strain dbp3, stronger effect = lower value 0.98 | locus YGL086W, strain mad1, stronger effect = lower value 0.932 | locus YGL167C, strain pmr1, stronger effect = lower value 0.988 | locus YGL173C, strain kem1, stronger effect = lower value 0.975 | locus YGL227W, strain vid30, stronger effect = lower value 1 | locus YGL240W, strain doc1, stronger effect = lower value 0.956 | locus YGL248W, strain PDE1, stronger effect = lower value 0.923 | locus YGL253W, strain hxk2, stronger effect = lower value 0.99 | locus YGR135W, strain pre9, stronger effect = lower value 0.947 | locus YGR252W, strain gcn5, stronger effect = lower value 0.802 | locus YHR013C, strain ard1, stronger effect = lower value 0.951 | locus YHR027C, strain rpn1, stronger effect = lower value 0.983 | locus YHR030C, strain SLT2, stronger effect = lower value 0.98 and 1.06 | locus YHR079C, strain IRE1 (second series), stronger effect = lower value 0.988 | locus YHR079C, strain IRE1, stronger effect = lower value 1.05 | locus YHR094C, strain hxt1, stronger effect = lower value 0.99 | locus YHR129C, strain ARP1, stronger effect = lower value 0.93 | locus YHR142W, strain chs7, stronger effect = lower value 0.973 | locus YHR200W, strain rpn10, stronger effect = lower value 0.958 | locus YIL066C, strain RNR3, stronger effect = lower value 0.873 | locus YIL073C, strain SPO22, stronger effect = lower value 0.702 | locus YIL125W, strain kgd1, stronger effect = lower value 0.97 | locus YIR030C, strain dcg1, stronger effect = lower value 0.997 | locus YJL092W, strain hpr5, stronger effect = lower value 0.994 | locus YJL095W, strain BCK1 (second series), stronger effect = lower value 0.996 | locus YJL115W, strain asf1, stronger effect = lower value 0.971 | locus YJL129C, strain trk1, stronger effect = lower value 0.912 | locus YJL134W, strain LCB3, stronger effect = lower value 0.986 | locus YJL154C, strain vps35, stronger effect = lower value 0.984 | locus YJL164C, strain tpk1, stronger effect = lower value 0.985 | locus YJL166W, strain qcr8, stronger effect = lower value 0.994 | locus YJL168C, strain set2, stronger effect = lower value 0.981 | locus YJL187C, strain SWE1, stronger effect = lower value 0.975 | locus YJR043C, strain POL32, stronger effect = lower value 0.921
0.733 (active) and 1.08 (inactive): locus YJL095W, strain BCK1, stronger effect = lower value
active: locus YDL192W, strain arf1, stronger effect = lower value 0.88 | locus YDR137W, strain rgp1, stronger effect = lower value 0.664 | locus YJL187C, strain SWE1 (second series), stronger effect = lower value 0.844
